About 79,000 compounds went through this panel and 15% of them were active in at least one assay; those are over-represented in the sample as a whole. Active and inactive are the calls of the source. Cut-off read from the data, not from the text of the source: active = growth inhibition above about 70%; inactive = the rest.
Tests used:
[1] = NCI Yeast Anticancer Drug Screen. Data for the rad52 strain (AID 147);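 note: 0% = growth of vehicle-treated control cultures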; settings: S. cerevisiae rad52 mutant growth inhibition, active compounds read high
How it was run: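 The repair-mutant yeast strain was incubated with compounds, then growth was read and inhibition derived relative to vehicle.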

[2] = NCI Yeast Anticancer Drug Screen. Data for the wt1 strain (AID 149);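 note: 0% = growth of vehicle-treated wt1 cultures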; settings: S. cerevisiae wt1 strain (SPY 50644) growth inhibition, active compounds read high
How it was run: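 Growth inhibition read against vehicle controls after compound exposure of the wt1 yeast strain.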

[3] = NCI Yeast Anticancer Drug Screen. Data for the rad50EPP+ strain (AID 151);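 note: 0% = growth of vehicle-treated control cultures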; settings: S. cerevisiae rad50 mutant strain, active compounds read high
How it was run: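 Vehicle-normalised growth inhibition; rad50EPP+ yeast strain, altered in DNA damage repair, compound-treated.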

[4] = NCI Yeast Anticancer Drug Screen. Data for the rad50 strain (AID 155);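 note: 0% = growth of vehicle-only cultures of the same strain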; settings: S. cerevisiae rad50 strain growth inhibition, active compounds read high
How it was run: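 Readout: growth inhibition relative to vehicle-treated cultures. Compound exposure was carried out in a genetically defined yeast strain deficient in DNA damage repair.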

[5] = NCI Yeast Anticancer Drug Screen. Data for the mec2-1 strain (AID 157); settings: S. cerevisiae mec2-1 strain, active compounds read high
How it was run: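 Mutant yeast (mec2-1) grown with compound; growth inhibition relative to vehicle control reported.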

[6] = NCI Yeast Anticancer Drug Screen. Data for the rad14 strain (AID 159);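 note: 0% = growth of vehicle-treated control cultures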; settings: S. cerevisiae rad14 strain growth inhibition, active compounds read high
How it was run: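 Growth inhibition vs vehicle controls; genetically altered yeast strain (DNA damage repair defect) treated with test compounds.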

[7] = NCI Yeast Anticancer Drug Screen. Data for the sgs1 mgt1 strain (AID 161);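 note: 0% = growth of cultures given vehicle only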; settings: S. cerevisiae sgs1 mgt1 strain, active compounds read high
How it was run: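 Growth of a repair-deficient yeast mutant was monitored after compound treatment and expressed as inhibition relative to vehicle-treated cultures.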

[8] = NCI Yeast Anticancer Drug Screen. Data for the CLN2oe strain (AID 163);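 note: 0% = growth of vehicle-only control cultures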; settings: S. cerevisiae CLN2oe strain, active compounds read high
How it was run: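 Compounds are applied to yeast harbouring a defined cell-cycle control change; reduced growth compared with vehicle-treated controls gives the value.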

[9] = NCI Yeast Anticancer Drug Screen. Data for the cln2 rad14 strain (AID 165);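 note: 0% = growth equal to vehicle treated cultures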; settings: S. cerevisiae cln2 rad14 strain, active compounds read high
How it was run: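 Readout is yeast growth inhibition versus vehicle-treated controls, using a strain with cln2 and rad14 alterations exposed to compound.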

[10] = NCI Yeast Anticancer Drug Screen. Data for the bub3 strain (AID 167); settings: S. cerevisiae bub3 mutant strain, active compounds read high
How it was run: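 Readout: yeast growth inhibition, expressed relative to vehicle-only wells. The test organism is a mutant strain from a panel with lesions in DNA repair or checkpoint genes.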

[11] = NCI Yeast Anticancer Drug Screen. Data for the wt2 strain (AID 169);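 note: 0% = growth of vehicle-treated yeast cultures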; settings: S. cerevisiae wt2 strain growth inhibition, active compounds read high
How it was run: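 Against vehicle-treated controls, the growth of yeast exposed to each compound was compared, and the inhibition was recorded.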

[12] = NCI Yeast Anticancer Drug Screen. Data for the sgs1 strain (AID 173);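 note: 0% = growth of vehicle-only control cultures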; settings: S. cerevisiae sgs1 mutant, active compounds read high
How it was run: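 Each compound was added to cultures of the altered yeast strain. Growth was recorded, and inhibition was derived by comparison with vehicle controls.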

[13] = NCI Yeast Anticancer Drug Screen. Data for the mlh1 rad18 strain (AID 175); settings: S. cerevisiae mlh1 rad18 strain growth inhibition, active compounds read high
How it was run: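 Genetically defined yeast (DNA repair-deficient) exposed to compounds; growth inhibition determined relative to vehicle.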

[14] = NCI Yeast Anticancer Drug Screen. Data for the rad18 strain (AID 177); settings: S. cerevisiae rad18 mutant growth inhibition, active compounds read high
How it was run: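 Vehicle-treated cultures served as the baseline for scoring compound-induced growth inhibition in DNA-repair-mutant yeast.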

[15] = at 5.0 µM (retest, dose inferred, filed as 0.5)
[16] = at 50.0 µM (retest, dose inferred, filed as 5.0)

Measured: growth inhibition

CN(C)CC1CCCc2ccccc2C1=O (stereo not drawn)
inactive: [1]; at 1.2 µM -43% | [1]; at 3.7 µM -39% | [1]; at 11.0 µM -41% | [1]; at 33.0 µM 2% | [2]; at 1.2 µM 1% | [2]; at 3.7 µM -11% | [2]; at 11.0 µM -1% | [2]; at 33.0 µM 9% | [2]; at 100.0 µM 53% | [3]; at 1.2 µM 6% | [3]; at 3.7 µM -4% | [3]; at 11.0 µM 26% | [4]; at 1.2 µM -5% | [4]; at 3.7 µM -2% | [4]; [15] -14% | [4]; at 11.0 µM 5% | [4]; at 33.0 µM 41% | [4]; [16] 40% | [4]; at 50.0 µM 66.2% | [5]; at 1.2 µM -4% | [5]; at 3.7 µM -12% | [5]; [15] -11% | [5]; at 11.0 µM -7% | [5]; at 33.0 µM 20% | [5]; [16] -2% | [5]; at 50.0 µM 23.4% | [6]; at 1.2 µM -6% | [6]; at 3.7 µM -13% | [6]; at 11.0 µM 3% | [6]; at 33.0 µM 12% | [7]; [15] -1% | [7]; [16] 22% | [7]; at 50.0 µM 50.3% | [8]; at 1.2 µM -7% | [8]; at 3.7 µM 1% | [8]; at 11.0 µM 22% | [8]; at 33.0 µM 14% | [9]; [15] -10% | [9]; [16] 20% | [9]; at 50.0 µM 5.05% | [10]; at 1.2 µM 24% | [10]; at 3.7 µM 23% | [10]; [15] -25% | [10]; at 11.0 µM 19% | [10]; at 33.0 µM 28% | [10]; [16] 40% | [10]; at 50.0 µM 32.3% | [11]; at 1.2 µM -32% | [11]; at 3.7 µM -31% | [11]; at 11.0 µM -36% | [11]; at 33.0 µM -1% | [12]; at 1.2 µM -15% | [12]; at 3.7 µM -12% | [12]; at 11.0 µM 12% | [12]; at 33.0 µM 32% | [13]; [15] 13% | [13]; [16] 66% | [14]; at 1.2 µM -14% | [14]; at 3.7 µM 7% | [14]; at 11.0 µM 2% | [14]; at 33.0 µM 38%
active: [1]; at 100.0 µM 76% | [3]; at 33.0 µM 76% | [3]; at 100.0 µM 97% | [4]; at 100.0 µM 91% | [5]; at 100.0 µM 85% | [6]; at 100.0 µM 81% | [8]; at 100.0 µM 89% | [10]; at 100.0 µM 95% | [11]; at 100.0 µM 76% | [12]; at 100.0 µM 84% | [13]; at 50.0 µM 70.2% | [14]; at 100.0 µM 85%

CN(NC(=O)/C(=C/c1ccc(O)cc1)NC(=O)c1ccccc1)c1ccnc2cc(Cl)ccc12
inactive: [1]; at 1.2 µM 2% | [1]; at 3.7 µM 9% | [1]; at 11.0 µM 35% | [1]; at 33.0 µM 60% | [2]; at 1.2 µM 3% | [2]; at 3.7 µM 4% | [2]; at 11.0 µM 11% | [2]; at 33.0 µM 40% | [2]; at 100.0 µM 69% | [3]; at 1.2 µM -2% | [3]; at 3.7 µM 3% | [3]; at 11.0 µM 14% | [3]; at 33.0 µM 34% | [3]; at 100.0 µM 42% | [4]; at 1.2 µM -2% | [4]; at 3.7 µM -4% | [4]; [15] 6% | [4]; at 11.0 µM 15% | [4]; at 33.0 µM 68% | [4]; [16] 20% | [5]; at 1.2 µM 1% | [5]; at 3.7 µM 4% | [5]; [15] 15% | [5]; at 11.0 µM 12% | [5]; at 33.0 µM 44% | [5]; [16] 2% | [5]; at 50.0 µM 46.9% | [6]; at 1.2 µM 0% | [6]; at 3.7 µM 2% | [6]; at 11.0 µM 13% | [6]; at 33.0 µM 38% | [6]; at 100.0 µM 60% | [7]; [15] 9% | [7]; [16] 9% | [7]; at 50.0 µM 51.1% | [8]; at 1.2 µM 6% | [8]; at 3.7 µM 3% | [8]; at 11.0 µM 13% | [8]; at 33.0 µM 39% | [8]; at 100.0 µM 65% | [9]; [15] -3% | [9]; [16] 2% | [9]; at 50.0 µM -2.45% | [10]; at 1.2 µM -1% | [10]; at 3.7 µM 4% | [10]; [15] 21% | [10]; at 11.0 µM 16% | [10]; at 33.0 µM 43% | [10]; [16] 65% | [10]; at 50.0 µM 55.1% | [10]; at 100.0 µM 68% | [11]; at 1.2 µM -3% | [11]; at 3.7 µM -1% | [11]; at 11.0 µM 11% | [11]; at 33.0 µM 47%
active: [1]; at 100.0 µM 79% | [4]; at 50.0 µM 80.1% | [4]; at 100.0 µM 81% | [5]; at 100.0 µM 72% | [11]; at 100.0 µM 70%

— PubChem BioAssay (NCI)
